Assay outcomes as filed in PubChem BioAssay.
A selection: hits, their analogues and other compounds. The true share with any hit is near 3.9%.
BoNT F protease – inhibitors of Botulinum neurotoxin F light chain protease; Multiplex microsphere protease cleavage assay, flow cytometry; inhibition, % at 10 µM; AID 588497; 360,000 tested, 0.22% active; in the data active = inhibition above about 35%, passing the limit was not always enough; inconclusive = no clear call, values can overlap the other calls; note: plate controls were buffer without enzyme for full effect and enzyme alone for no effect
Anthrax LF prot – anthrax lethal factor protease inhibition; 360,000 tested, 0.12% active; P15917; multiplex microsphere protease cleavage assay, LF; inhibition, % at 10 µM; note: plate controls were buffer without enzyme for full effect and enzyme alone for no effect
Autofluor counter – counter-screen for toxin protease inhibitors: compound fluorescence; fluorescence intensity (no concentration beside the values); 360,000 tested, 3.1% active; compound autofluorescence counterscreen, microsphere flow cytometry; stronger effect = higher value; in the data active = fluorescence intensity above about 16000; inconclusive = no clear call, values can overlap the other calls
BoNT A protease – inhibitors of Botulinum neurotoxin A light chain protease; AID 588499; 360,000 tested, 0.17% active; multiplex microsphere protease substrate cleavage, flow cytometry; inhibition, % at 10 µM; note: plate controls were buffer without enzyme for full effect and enzyme alone for no effect
3CLpro inhibitor – SARS-CoV 3CLpro protease inhibition; AID 1706; 290,000 tested, 0.14% active; recombinant SARS-CoV 3CLpro, quenched FRET peptide cleavage; inhibition, % at 6 µM; in the data active = inhibition above about 12%
CCHF vOTU inh – CCHFV vOTU protease inhibition. Pep-AMC fluorescence. inhibition, % at 11.5 µM. 370,000 tested, 0.55% active. AID 651958; in the data active = inhibition above about 30%; note: 0% = vehicle wells with enzyme and 100% = no enzyme wells
Starred values were filed as active, the others as inactive; u = inconclusive; x = not tested or not shown. Cut-off read from the data, not from the text of the source, unless noted: active = inhibition above about 30%; inconclusive = no clear call, values can overlap the other calls; inactive = below that.

SMILES | BoNT F protease | Anthrax LF prot | Autofluor counter | BoNT A protease | 3CLpro inhibitor | CCHF vOTU inh
Cc1sc(NC(=O)c2ccc(Br)s2)c(C(N)=O)c1C | -6 | 4 | 7911 | -1 | 8 | 1
CC1Cc2nc(SCC(=O)NCC3CCCO3)n(-c3ccccc3)c(=O)c2S1 (stereo unspecified) | -3 | 15 | 3697 | 0 | x | 8
CCOc1cc(-c2nc(-c3ccc(C)nc3OCC)no2)cc(OCC)c1OCC | -1 | -6 | 23089* | u | -4 | -14
O=S1(=O)c2ccc(N3CC[C@@H](O)C3)cc2O[C@H]2CCN1C2 | x | x | x | x | x | 0
C#CCNC(=O)C[C@H]1C[C@@]2(C(=O)OC)C(=C[C@H](COCc3ccccc3)O[C@@H]2C)N(Cc2ccc(Cl)cc2Cl)C1=O | x | x | x | x | x | 5
COc1ccc(N2C(=O)CSC2c2ccc3c(c2)OCO3)c(OC)c1 (stereo unspecified) | 1 | -4 | 4172 | -1 | -4 | -9
COc1nc(-c2ccccc2)cc(-c2ccc(OC)c(OC)c2)n1 | -2 | -1 | 19447* | 0 | 2 | 4
O=C(Nc1c(-c2ccccc2)nc2ccccn12)c1ccco1 | 0 | 1 | 22214* | u | 4 | 3
O=C(O)c1ccccc1C(=O)N1CCN(Cc2ccc3c(c2)OCO3)CC1 | -18 | 15 | 3918 | -3 | 2 | 0
COC(=O)COC(=O)CC(CC(N)=O)c1ccccc1 (stereo unspecified) | 1 | -1 | 22984* | 1 | 2 | -1
CN1CCCCC(NC(=O)CCCl)C1=O (stereo unspecified) | x | x | x | x | x | -1
Cn1c(-c2ccc(Cl)cc2)cnc1N | -9 | u | u | u | 5 | -8
CCOC(=O)N1CCN(C(=O)C[C@@H]2C(=O)N(Cc3ccc(OC)cc3)C3=CCN(C(=O)OC(C)(C)C)C[C@]32C(=O)OCC)CC1 | x | x | x | x | x | 6
COc1ccc(/C=C/C(=O)c2ccc[nH]2)c(OC)c1OC | 18 | 5 | 4382 | 4 | -4 | 16
CCOP(=O)(OCC)c1nc(-c2cccc3ccccc23)oc1NCc1ccccc1 | -9 | -5 | 17554* | -5 | 2 | -20
COCCNC(=O)CSc1nc2ccccc2c(=O)n1CCCC(=O)NCc1ccccc1 | 1 | -4 | 22634* | u | 0 | -4
COC(=O)[C@]12C[C@H](CC(=O)N3CCC(c4ccccc4)CC3)C(=O)N(Cc3ccco3)C1=C[C@H](C1CCCC1)O[C@@H]2C | x | x | x | x | x | 10
Cc1ccccc1NC(=O)CSc1nc(N2CCCCC2)nc(N2CCCCC2)n1 | -4 | -3 | 22832* | u | 0 | -10
CCOC(=O)C1CCCN(CC(=O)NC2CC2)C1 (stereo unspecified) | 2 | -3 | 16644* | -2 | x | 2
O=C(Nc1cccc(-c2nc3ncccc3o2)c1)c1sc2ccccc2c1Cl | 8 | 0 | 18637* | 8 | -3 | -4
Cc1oc2ccc(O)c(CN3CCOCC3)c2c1C(=O)c1ccc(Cl)cc1 | -4 | -1 | 23586* | -1 | -3 | -4
Cc1ccc(S(=O)(=O)Cc2ccc(C(=O)NCCCN3CCN(C)CC3)o2)cc1 | -4 | -2 | 23094* | u | -4 | -4
O=C(NNC1CC(=O)N(c2ccccc2)C1=O)c1ccco1 (stereo unspecified) | -1 | 2 | 4389 | 0 | 3 | 5
CCn1c(CN2CCN(C(=O)c3ccco3)CC2)nc2c1c(=O)n(C)c(=O)n2C | 5 | 1 | 21356* | u | -2 | 4
Cc1ccc(NC(=O)CCc2ccc(S(=O)(=O)N3CCOCC3)cc2)c(C)c1 | 3 | -8 | 20854* | u | 1 | 1
SMILES | BoNT F protease | Anthrax LF prot | Autofluor counter | BoNT A protease | 3CLpro inhibitor | CCHF vOTU inh
N#Cc1cccc(NC(=O)CSc2ccc3c4c(cccc24)C(=O)c2ccccc2-3)c1 | 43* | 28 | 7954 | 44* | -2 | -3
Cn1c(CCN2CCN(c3ccc(F)cc3)CC2)nc2cc(NC(=O)c3ccco3)ccc21 | -4 | -2 | 24006* | 0 | -2 | -4
COc1cccc(N2CCN(C(=O)CSc3nc4ncccc4[nH]3)CC2)c1 | x | x | x | x | x | -3
Cc1ccccc1CN1CCCCC(NC(=O)Cc2cccs2)C1=O (stereo unspecified) | x | x | x | x | x | 7
N#Cc1cc(Sc2ccccn2)c([N+](=O)[O-])cc1C#N | -5 | 0 | 4352 | 4 | -18 | -11
Nn1c(SCC(=O)Nc2ccccc2F)nc2ccccc2c1=O | -2 | 0 | 16496* | u | -9 | -13
Cc1ccc(S(=O)(=O)NCCN=C(CN2CCOCC2)NS(=O)(=O)c2ccc(C)cc2)cc1 | 0 | -1 | 8760 | 1 | -2 | 0
Cc1cccc(NC(=O)c2cc(NC(=O)C3CC=CCC3C(=O)O)ccc2N2CCOCC2)c1 (stereo unspecified) | -5 | 0 | 23987* | -1 | -3 | -5
Cc1ccc(CCNC(=O)CCSCc2ccc(Cl)cc2)cc1 | -7 | -3 | 2213 | 0 | 0 | -3
N=C(N)Sc1nc(N2CCCCC2)nc(N2CCCCC2)n1 | 6 | 4 | 6360 | 4 | -3 | -2
CC(=NCC1CCCO1)c1c(O)n(C2CCCCC2)c(=O)[nH]c1=O (stereo unspecified) | 2 | -2 | 5954 | 0 | -1 | 2
CSc1ccccc1-n1nnnc1SCc1ccccc1 | -7 | -5 | 23954* | u | -4 | 12
Cc1c(C(=O)NC(C)C)sc2ncn(CC(=O)N3CCC(C)CC3)c(=O)c12 | 2 | -8 | 19793* | 2 | 3 | 3
COC(=O)c1ccc(/C=N\N2CCN(Cc3ccc(C)cc3)CC2)cc1 | -3 | -8 | 16594* | u | -1 | -6
O=C1CCCc2ccccc2N1Cc1ccccc1 | -1 | -9 | 5752 | 0 | 8 | 3
COc1cccc(C2=NOC(C(=O)Nc3ccc(OC)c(OC)c3)C2)c1 (stereo unspecified) | -2 | 0 | 10066 | 1 | 0 | -10
CC(C)CCNC(=O)CSc1nc2ccsc2c(=O)n1NC(=O)c1ccccc1 | 2 | -3 | 21825* | 1 | 4 | -3
CC(=O)C(N=Nc1ccccc1)(Sc1nnc(-c2ccccc2)n1-c1ccccc1)C(C)=O | -3 | 1 | 22141* | -2 | 9 | 4
S=C(NCCc1ccccc1)N1Cc2cc(N3CCCCC3)ccc2-n2nncc2C1 | 70* | -7 | 32547* | -20 | x | 12
Cc1c(NC(=O)c2c(F)c(F)c(F)c(F)c2F)c(=O)n(-c2ccccc2)n1C | 4 | -3 | 3652 | 2 | 0 | -1
CCOC(=O)c1ccc(NC(=O)CN2C(=O)CNC2=O)cc1 | -3 | 0 | 23272* | -3 | -1 | -10
Cc1nn(-c2ccccc2)c(C)c1C(=O)Nc1nnc(-c2ccco2)o1 | 0 | 0 | 20671* | 0 | -5 | 7
CCCCOCCCNC(=O)C[C@H]1C(=O)N(Cc2ccc(OC)cc2)C2=CCCCC[C@@]21C(=O)OC | x | x | x | x | x | 11
FC(F)(F)c1cc(C(F)(F)F)c2ccc(N3CCN(c4ncccn4)CC3)nc2n1 | -4 | -6 | 23511* | -4 | 1 | -11
